GAA850 FXN act = FXN promoter activators, primary screen, cell-based, luciferase luminescence, HEK293 lucGAA850 | HEK293 lucGAA850 FXN promoter luciferase reporter, 24 h; percent of 10 µM SAHA response | activation, % at 6 µM | actives 0.56% (n = 360,000) | AID 540364, 2011;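 active means activation above the average of all compounds screened plus 3 SD, cutoff fixed separately per campaign, cut at about 7.5% in these data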
HSF1 inhib = HSF1 inhibitors in luciferase reporter cells, primary screen, cell-based, NIH3T3, luminescence; NIH3T3-HGL HSE-luciferase, MG132-induced, luminescence 8 h; hits give low values; activity change, negative = inhibition, % at 7.5 µM (by protocol); actives 0.77% (n = 300,000); AID 2098, 2009;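 active means more than half of replicate wells show activity change below -50%, luminescence cut by over half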;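 further: luciferase reports HSF-1 transcriptional activity via heat shock element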
HSF1 activator = HSF-1 activators, primary screen, NIH3T3-HGL cells, MG132 stress, luminescence, single point; NIH3T3-HGL HSF-1 luciferase reporter, 8 h; 100% = twice DMSO control signal; actives 1.7% (n = 300,000); activation, % at 9 µM;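 active means mean replicate activation of at least 50% with a set share of replicates each reaching 50%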
AHR act = AHR activators, primary screen, cell-based, luminescence, luciferase reporter, human; Aryl hydrocarbon receptor (Homo sapiens), P35869; AHR-responsive luciferase reporter cells; activation, % at 5 µM; actives 2.5% (n = 320,000); in the data active means activation above about 47%
Target sequence (P35869 whole entry, looked up): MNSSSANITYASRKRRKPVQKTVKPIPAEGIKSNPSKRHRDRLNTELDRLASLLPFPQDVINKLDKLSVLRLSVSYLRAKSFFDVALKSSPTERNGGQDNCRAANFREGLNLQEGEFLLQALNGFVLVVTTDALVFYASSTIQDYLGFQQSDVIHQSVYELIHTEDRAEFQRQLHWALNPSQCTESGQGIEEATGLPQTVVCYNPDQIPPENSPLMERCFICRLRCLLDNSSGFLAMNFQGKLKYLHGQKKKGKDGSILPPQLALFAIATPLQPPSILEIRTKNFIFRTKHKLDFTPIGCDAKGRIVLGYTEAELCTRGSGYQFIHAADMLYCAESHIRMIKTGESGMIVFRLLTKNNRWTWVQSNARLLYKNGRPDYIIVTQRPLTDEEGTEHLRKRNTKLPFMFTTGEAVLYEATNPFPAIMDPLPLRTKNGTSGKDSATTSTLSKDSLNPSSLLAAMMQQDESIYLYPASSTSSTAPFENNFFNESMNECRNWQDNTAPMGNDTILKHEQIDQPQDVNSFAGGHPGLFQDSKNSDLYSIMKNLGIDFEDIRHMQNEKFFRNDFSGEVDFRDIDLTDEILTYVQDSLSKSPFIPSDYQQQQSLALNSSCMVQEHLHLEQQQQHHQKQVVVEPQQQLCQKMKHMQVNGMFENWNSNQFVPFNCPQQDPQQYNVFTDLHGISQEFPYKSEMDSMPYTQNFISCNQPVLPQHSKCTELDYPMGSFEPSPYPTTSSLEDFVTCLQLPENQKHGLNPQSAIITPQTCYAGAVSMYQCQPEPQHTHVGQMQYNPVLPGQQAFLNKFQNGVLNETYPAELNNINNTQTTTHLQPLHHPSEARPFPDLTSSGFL
Hits are given with their value; i = inactive; nt = no result given. Hits are enriched below; roughly 4.6% of the tested compounds scored in any of these assays.

SMILES | GAA850 FXN act | HSF1 inhib | HSF1 activator | AHR act
O=C1CCCN1CCC1CCN(C(=O)Nc2ccccc2)CC1 | i | -68 | i | i
O=C1C2CCCCN2C(=O)N1CCCN1CCN(c2ccc(F)cc2)CC1 (centres undefined) | i | i | 57 | i
CCOC(=O)c1cn(-c2c(Cl)cccc2Cl)c2cc(Cl)c([N+](=O)[O-])cc2c1=O | i | i | 103.7 | i
COC(=O)C1=NN(C(=O)c2ccc(Cl)cc2)C(O)(c2ccccc2)C1 (centres undefined) | i | i | 142 | i
CC1=NN(C(N)=S)C(=O)C1N=Nc1cccc(C)c1 (centres undefined) | i | i | i | 64
CC(NC(=O)CCN1C(=O)c2ccccc2S1(=O)=O)c1ccccc1 (centres undefined) | i | i | i | i
O=c1cc(O)c(-c2ccccc2)c(Cl)[nH]1 | i | i | i | i
Cc1nc2ccccc2nc1N/N=C/c1ccc(O)cc1 | i | i | i | 75.8
C=CC[C@@H](CC(=O)NCCO)C(=O)NC[C@H](OC(=O)[C@@H](CC=C)Cc1ccc(F)cc1)c1ccccc1 | i | nt | nt | i
Clc1ccc(-c2nc3cnccn3c2NC2CCCC2)cc1 | i | i | i | 51
Cc1ccc2[nH]c(=O)c3cc(C(=O)N4CCN(C(=O)c5ccco5)CC4)sc3c2c1 | i | i | i | 78
O=C(O)C1CCCCC1C(=O)Nc1ccccn1 (centres undefined) | i | i | i | i
COc1ccc(C(=O)Nc2ccc(Cn3ccnc3)cc2)cc1OC | i | i | i | 51
COc1ccc(C(=O)N/N=C/C(Br)=C/c2ccccc2)cc1 | i | i | 148 | i
CCCNC(=O)c1c(CSc2ccc(Cl)cc2)noc1C(=O)NCc1ccccc1 | i | i | 54 | i
COC(=O)c1ccc(CNCC(O)COc2ccc(-c3ccccc3)cc2)cc1 (centres undefined) | i | i | i | i
Cc1ccc(C(=O)Cn2c(C(=O)O)cc3ccccc32)cc1 | i | i | i | 59.2
Cc1[nH]c2ccccc2c1CCNC(=O)c1ccc2c(c1[N+](=O)[O-])C(=O)c1ccccc1C2=O | i | i | 57.6 | i
O=C(Nc1ccc2c(c1)OCCO2)c1cc2sccc2n1Cc1ccc(F)cc1 | i | i | i | 64
Oc1ccccc1-n1c(-c2ccccc2)ccc1-c1ccccc1 | i | i | i | 51
COc1ccc(NC(=O)C2(C)CCN2Cc2cccc(OC)c2OC)cc1OC (centres undefined) | i | nt | nt | nt
Cn1c(=O)[nH]c(=O)c2c1nc(SCCC(=O)O)n2Cc1cccc(Br)c1 | i | i | i | i
Cc1cc(NS(=O)(=O)c2ccc(NC(=O)C3CCCCC3)cc2)no1 | i | i | i | i
c1ccc2oc(-c3csc(NCC4CCCO4)n3)cc2c1 (centres undefined) | i | i | 51.5 | i
CCN1C(=S)N[C@@H](CCc2ccccc2)C(C(=O)OC)=C1C | i | i | i | 53
SMILES | GAA850 FXN act | HSF1 inhib | HSF1 activator | AHR act
COc1cc(NC(=O)c2ccccc2)c(OC)cc1Cl | i | i | i | 68.9
Cc1nc(CSc2ccc(Br)cc2)cs1 | i | i | i | i
CN1CCSc2ccc(C(=O)Nc3cccc(F)c3)cc21 | i | i | 160 | 126
CN=c1scc(C)n1/N=C/c1ccc(O)cc1 | i | nt | nt | i
COc1ccc(C2NC(=O)CCC2[N+](=O)[O-])c(OC)c1 (centres undefined) | i | i | 55.9 | i
CC(=O)c1cccc(N(C(=O)c2ccco2)C(C(=O)NC2CCCCC2)c2ccc(C)o2)c1 (centres undefined) | i | i | i | i
Cc1cccc2c1Sc1ccc(Cl)cc1CC2N1CCNCC1 (centres undefined) | nt | i | i | i
O=C(NCCC1=CCCCC1)c1cc(COc2c(F)cccc2F)on1 | i | i | i | i
CC(=O)Nc1ccc(NC(=O)CSc2cn(CC(=O)N3CCOCC3)c3ccccc23)cc1 | i | -69 | i | i
c1ccc2c(c1)ncn2Cc1nnc2sc(-c3ccc4c(c3)OCO4)nn12 | i | i | i | 50
COc1cc(OC)cc(C(=O)NCC(=O)N2CCN(S(=O)(=O)c3ccccc3F)CC2)c1 | i | nt | nt | i
COC(=O)C1=C(C)N(Cc2ccc(C)cc2)C(=O)/C1=C\c1cc(OC)c(OC)c(OC)c1 | i | i | 98 | i
Cc1ccc2nc(-c3ccc(SCC(=O)Nc4ccc5c(c4)OCCO5)nc3)[nH]c2c1 | i | i | 55 | i
Cc1ccc(S(=O)(=O)N(C)C)cc1NC(=O)COC(=O)c1c(-c2ccccc2)noc1C | i | i | i | i
Cc1cc(F)ccc1NCc1cc2c(cc1[N+](=O)[O-])OCO2 | i | i | 53 | i
O=[N+]([O-])c1ccc2[nH]c(O)c(N=NC(=S)Nc3cccnc3)c2c1 | i | i | i | 62
CC(=O)NNC(=O)c1[nH]c2ccc(Cl)cc2c1-c1ccccc1 | i | i | i | i
CC(=O)COc1ccccc1OC(=O)c1ccco1 | i | -51.1 | i | i
Clc1ccc(-c2nnc(-c3ccccc3)o2)c(Cl)c1 | i | i | i | i
CC1CCCCC1NC(=O)NC(=O)COC(=O)c1ccc(OC(F)F)cc1 (centres undefined) | i | nt | nt | nt
CC(C)(C)c1ccc(C(=O)CC(Sc2ccc(Cl)cc2)C(=O)O)cc1 (centres undefined) | i | i | 56 | i
O=C(NCc1nc2ccccc2[nH]1)C1=C[C@@H](c2ccccc2)C[C@@H](OCCCCO)O1 | i | i | i | 57
O=C(NCC1COc2ccccc2O1)c1ccc(-n2cncn2)c([N+](=O)[O-])c1 (centres undefined) | i | i | i | i
OCCCn1c(CCNc2nc(-c3ccc(F)cc3)cs2)nc2cc(C(F)(F)F)ccc21 | i | i | i | 51
COCCNC(=S)N/N=C(\C)c1ccc(OC)cc1 | i | i | i | 53.8
SMILES | GAA850 FXN act | HSF1 inhib | HSF1 activator | AHR act
COc1cccc(/C=C/C(=O)c2cccc([N+](=O)[O-])c2)c1OC | i | i | 58 | i
CN(C(=O)COC(=O)c1ccc(Cl)cc1N)C1CCCCC1 | i | i | 58.6 | i
COc1ccc(C(C)(C)C)cc1NC(=O)c1c(C)noc1C | i | i | i | 81
COc1ccc(C(=O)/C=C2/C(=O)Nc3ccccc32)cc1OC | i | i | 242.8 | i
CC(CC(=O)N1CCN(C(=O)c2ccccc2)CC1)c1ccccc1 (centres undefined) | i | i | i | i
CC(Nc1ccc(N2CCOCC2)cc1)C(=O)N1c2ccccc2CC1C (centres undefined) | i | i | i | i
Cc1ccc(-c2cc(C(=O)NCc3ccco3)no2)cc1 | i | i | i | i
COc1ccc(-c2nc(N=Nc3ccc(O)cc3)n[nH]2)cc1 | i | i | i | i
Cc1cc(C(=O)NCCC2=CCCCC2)no1 | i | i | 51 | i
CCOCCCNC(=O)CC1Oc2ccc(C)cc2NC1=O (centres undefined) | i | i | i | i
O=C(NN1CCOCC1)c1cc(S(=O)(=O)Nc2cccc(C(F)(F)F)c2)ccc1Cl | i | i | i | i
Cc1ccc(CN2CCN(CC(=O)N=Nc3c(O)[nH]c4ccccc34)CC2)cc1 | i | i | i | i
